# Chronic BCR inh = qHTS Assay to Find Inhibitors of Chronic Active B-Cell Receptor Signaling. ABC-DLBCL IkBa-CBG/CBR reporter, luminescence ratio, 4 h. Potency, µM (highest dose often 46.1 µM), for the others: top-dose activity change, negative = inhibition, actives largely listed as inhibitors. 340,000 tested, 0.05% active; active = well fitted inhibition curve with a large enough effect in the signal ratio, with a control signal flat, not every such curve was filed as active; inconclusive = small, poorly fitted or top-dose-only effect, or effect the other way, or a change in a side signal; the % refers to the signal ratio;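 note: potency is the fitted concentration of half-maximal effect; plate controls were basal doxycycline-induced cells for no effect and cells given 10 µM MG132 for full effect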
#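 Compounds up to 46 uM were incubated four hours with TMD8 cells whose green CBG68 luciferase is fused to IkappaBalpha; red CBR luminescence normalised the signal, and concentration-effect curves were fitted to fusion, red and ratio data.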
# DT40 TDP1 CPT = qHTS for Inhibitors of human tyrosyl-DNA phosphodiesterase 1 (TDP1): qHTS in cells in presence of CPT. 420,000 tested, 12% active. chicken DT40 Tdp1-/-;hTDP1 cells + 20 nM CPT, ATP luminescence, 48 h. Potency, µM (titrated, usually from 46.2 µM), without a hit: top-dose activity change, negative = growth inhibition, most hits filed as inhibitors; note: potency is the fitted concentration of half-maximal effect; % is set by controls: 0 for no effect and ±100 for the full control effect; nearly all actives have a fitted effect of over 55% in size
#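 Chicken DT40 Tdp1-/- cells complemented with human TDP1, 400 cells/well, exposed to compounds plus 20 nM camptothecin for at least 48 h at 37 C; viability read as ATP content by CellTiter-Glo luminescence.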
# MCF10A rerep = A quantitative high throughput screen for small molecules that induce DNA re-replication in MCF 10a normal breast cells. MCF 10A DNA re-replication, Hoechst nuclear intensity, 48 h. Potency, µM (top dose mostly 46.1 µM), inactives show at the top dose activity, positive = re-replication, usual class: activators. 350,000 tested, 2.9% active. AID 624296, 2012; note: potency is the fitted concentration of half-maximal effect; % of control where 0% means no effect; nearly all actives have a fitted effect of over 50% in size
# SW480 rereplic = A quantitative high throughput screen for small molecules that induce DNA re-replication in SW480 colon adenocarcinoma cells; SW480 DNA re-replication, Hoechst DNA content imaging, 48 h; Potency, µM (titrated, usually from 46.1 µM), without a hit: top-dose re-replication activation, actives largely listed as activators; 340,000 tested, 1.8% active; AID 624297, 2012; note: potency is the fitted concentration of half-maximal effect; % of control where 0% means no effect; nearly all actives have a fitted effect of over 55% in size
#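 DNA re-replication was detected as more nuclei of elevated Hoechst intensity after 48 hr exposure to compound (23 nL pinned per well of 250 cells).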
# IL-1B inflam inh = qHTS for Inhibitors of Inflammasome Signaling: IL-1-beta AlphaLISA Primary Screen. THP-1 LPS/ATP IL-1B secretion, AlphaLISA, 16 h; active compounds read low. AID 743279, 2014. activity change, % at 57.5 µM. 360,000 tested, 4.7% active; in the data active = activity change below about -50%; inconclusive = mostly about -30% to -49%; note: % is set by controls: 0 for no effect and ±100 for the full control effect
#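 THP-1 cells pretreated 1 hr with compounds (up to 57.5 uM final), then stimulated with LPS (250 ng/mL final) plus ATP (1.25 mM final); secreted IL-1B measured by AlphaLISA after 16 hr, decreased signal indicating inhibition.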
# DT40 TDP1 no CPT = qHTS for Inhibitors of human tyrosyl-DNA phosphodiesterase 1 (TDP1): qHTS in cells in absence of CPT; 420,000 tested, 15% active; DT40 Tdp1-/- hTDP1 cells, no CPT, ATP luminescence, 48 h; Potency, µM (doses to about 46.2 µM), inactives show at the highest dose activity change, negative = growth inhibition, usual class: inhibitors; note: potency is the fitted concentration of half-maximal effect; % is set by controls: 0 for no effect and ±100 for the full control effect; nearly all actives have a fitted effect of over 55% in size
#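 Stably hTDP1-transfected Tdp1-null chicken DT40 cells were treated with library compounds minus camptothecin and grown for at least 48 hr at 37 °C, after which cellular ATP was quantified by luminescence.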
# Active calls of the source: *; ? = inconclusive; nt = no result given. Most compounds without a hit are left out; they make up all but 19% or so of the library. Unless noted, calls come from the whole dose curve; as a rule, active = well fitted curve in the direction sought with a large enough effect; inconclusive = small, poorly fitted or top-dose-only effect, or another doubt; inactive = no such curve, though single readings can be large; an effect the other way counts as inactive or inconclusive.
SMILES,Chronic BCR inh,DT40 TDP1 CPT,MCF10A rerep,SW480 rereplic,IL-1B inflam inh,DT40 TDP1 no CPT
Cc1ccc(C)c(NC(=O)CSc2nnc(C3CCCCC3)o2)c1,-2%,3%,18%,-7%,19,-12%
O=C(Nc1nnc(SCC(=O)N2CCCc3ccccc32)s1)c1ccc2ccccc2c1,7%,-27%,18%,0%,7,?
COC(=O)[C@]1(C)N[C@H](CN(C)C(=O)Nc2ccc(OC)cc2)[C@@H]2C(=O)N(Cc3ccccc3)C(=O)[C@@H]21,-1%,6%,-36%,37%,-4,-4%
COc1ccc(-c2cc(OC(=O)c3ccc(F)cc3)c3c(C)oc(C)c3c(=O)c2)cc1,10%,nt,nt,nt,nt,nt
COc1cc(/C=C/C(=O)OCC(=O)N2CCC(C)CC2)ccc1O,3%,-10%,17%,0%,0,-15%
CCOc1ccc(S(=O)(=O)Nc2ccc3c(c2)N(C(C)=O)CCC3)cc1,nt,?,nt,nt,nt,18µM*
COc1ccc(NC(=O)Cn2c(=O)n(CC(=O)NCCc3ccccc3)c(=O)c3ccccc32)cc1,nt,-17%,nt,nt,nt,-19%
CCn1nc(C)cc1C(=O)Sc1cccc(Cl)c1,?,3.7µM*,23µM*,0%,-6,4.1µM*
CC1C(=O)N(Cc2cn(CCC3OCCO3)nn2)CCS(=O)(=O)N1Cc1ccc(-c2ccc(Cl)cc2)cc1 (stereo not drawn),nt,3.7µM*,nt,nt,-14,7.3µM*
Cc1ccc(S(=O)(=O)N(CC(=O)NCc2ccc(F)cc2)C(=O)N2CCN(C)CC2)cc1,-1%,4%,-1%,-12%,9,7%
O=C(c1ccc(F)cc1)C1CCN(C(=S)Nc2ccc(F)cc2)CC1,?,?,2%,-5%,-26,15µM*
O=C(Cn1ncc2c([nH]c3ccccc32)c1=O)Nc1cccc(C(F)(F)F)c1,nt,1%,nt,nt,nt,2%
OCCOCCN1CCN(C(c2ccccc2)c2ccc(Cl)cc2)CC1 (stereo not drawn),-5%,?,23%,-1%,-6,?
COc1cc(OC)c2c(-c3cccc(-c4ccoc4)c3)cc(=O)oc2c1,?,?,7.3µM*,?,69,?
Cc1ccnc(NS(=O)(=O)c2ccc(NC(=O)CC(C)c3ccccc3)cc2)n1 (stereo not drawn),?,1%,0%,3%,30,11%
Cc1ccc(C(=O)N/C(=C\c2ccc(-c3ccccc3[N+](=O)[O-])o2)C(=O)NCCCN2CCOCC2)cc1,-1%,21µM*,?,?,58,?
CC(C)C(=O)Nc1nnc(SCC(=O)NC2CCCC2)s1,-2%,2%,-33%,-17%,5,3%
Cc1c(OCC(=O)NC2CC(C)(C)NC(C)(C)C2)ccc2c3c(c(=O)oc12)CCC3,0%,?,11%,?,-54*,-26%
CCOc1ccc(Cl)cc1-c1cc(C(=O)NCC2CCCCC2)[nH]n1,nt,4.1µM*,nt,nt,?,6.5µM*
CCOc1ccc(N(CC(=O)Nc2ccc(C)c(F)c2)C2=NC3CS(=O)(=O)CC3S2)cc1 (stereo not drawn),?,-19%,?,29%,-16,5%
COc1ccccc1-c1nc(SCC(=O)c2ccccc2)n[nH]1,nt,?,nt,nt,nt,16µM*
CCCCCCCCN(CCCCCCCC)c1ccc(/C=C/c2ccnc3ccccc23)cc1,nt,-3%,nt,nt,nt,-21%
CCC(=O)N1CCN(C(=O)CC)C1c1ccccc1,1%,-1%,?,?,9,3%
Cc1cc2cc(CN(Cc3ccc4c(c3)OCO4)Cc3nnnn3C3CCCC3)c(=O)[nH]c2cc1C,-2%,16µM*,-3%,-2%,-6,13µM*
N#CCCN(C(=O)COC(=O)CCc1nc2ccccc2c(=O)[nH]1)c1ccc(F)cc1,?,?,27%,9%,-1,?
SMILES,Chronic BCR inh,DT40 TDP1 CPT,MCF10A rerep,SW480 rereplic,IL-1B inflam inh,DT40 TDP1 no CPT
O=C(Cn1ncc2c3ccccc3n(Cc3ccccc3F)c2c1=O)NCCc1ccc(Cl)cc1,nt,?,nt,nt,nt,-24%
CCCCC(=O)N(c1ccc2oc(C)c(C(C)=O)c2c1)S(=O)(=O)c1ccc(F)cc1C,nt,15µM*,nt,nt,nt,10µM*
COc1ccc(NC(=O)C2Cc3c(-c4ccccc4Oc4ccccc4)ccnc3O2)cn1 (stereo not drawn),nt,15µM*,nt,nt,-29,15µM*
N#CCC(=O)N1CCN(C=O)CC1,2%,0%,-3%,-6%,15,11%
Cc1noc(C)c1C(=O)N1CCC2(CCCN(Cc3ccccc3)C2)CC1,nt,4%,nt,nt,nt,-7%
COc1ccc(CNc2nc3c(c(=O)n(Cc4ccc(Br)cc4)c(=O)n3C)n2C)cc1,4%,?,?,17%,0,21µM*
Cc1cc(C=O)c(O)cc1O,-1%,-13%,-66%,?,28,-15%
Cc1ccc(N2C(=O)C3C4C=CC(CC4)C3C2=O)c([N+](=O)[O-])c1 (stereo not drawn),6%,12%,-2%,?,-4,0%
CC(C)NC(=O)Cn1c(=O)nc(-c2ccccc2F)c2cc(Cl)ccc21,nt,-65%,nt,nt,nt,7.3µM*

# From PubChem
